Assay results as given in PubChem BioAssay (EPA / NIEHS).
Calls of active or inactive are those of the source. How the source made its calls: active means hit-call score of the fitted dose curve at least 0.9, where 1 is the maximum; inactive means score below 0.9.

Each compound was assayed on Monokine induced gamma interferon (MIG), CXCL9 (gene 4283) (assay: BSK_hDFCGF_MIG: BioMAP Diversity Plus: hDFCGF Assay for Monokine induced gamma interferon (MIG) Biomarker Activity (AID 2283063)). Conditions: primary human foreskin fibroblasts; actives raise or lower the signal.
In short: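 Chemicals were added to primary human foreskin fibroblast cultures, which were sampled 24 h later. MIG levels were then quantified by ELISA and responses fitted in both directions relative to DMSO.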
`Cc1cc(F)ccc1-c1cc(N2CC[C@@H](O)[C@H]2CO)ncc1N(C)C(=O)C(C)(C)c1cc(C(F)(F)F)cc(C(F)(F)F)c1` was tested, and the AC50 was 15.8 µM (active).
For `Cc1cc2c(cc1C(F)(F)F)N(C(=O)Nc1ccc(Oc3cccnc3C)nc1)CC2`, the outcome was “inactive”.
With `CCCCCCCCOC(=O)c1cc(O)c(O)c(O)c1` the AC50 was 19.7 µM (active).
In the case of `O=c1c(-c2ccc(O)cc2)coc2cc(O)cc(O)c12`, the outcome is reported as “inactive”.
With `O=C1CCC(C2CCCCC2)CC1` the outcome was “inactive”.
`Oc1ccccc1` was tested, and the outcome was “inactive”.
For `CC1(C)NC(=O)N(c2ccc([N+](=O)[O-])c(C(F)(F)F)c2)C1=O`, the outcome was “inactive”.
`CN(C)c1ccc(C(=C2C=CC(=[N+](C)C)C=C2)c2ccc(N(C)C)cc2)cc1` was tested, and the AC50 was 5.26 µM (active).
For `CC[C@@H]1C[C@H](N(Cc2cc(C(F)(F)F)cc(C(F)(F)F)c2)C(C)=O)c2cc(C(F)(F)F)ccc2N1C(=O)OC(C)C`, the outcome was “inactive”.
`CN(C[C@@H](CC[N+]12CCC(C3CCCCC3)(CC1)CC2)c1ccc(Cl)c(Cl)c1)C(=O)c1cc(C(F)(F)F)cc(C(F)(F)F)c1` was tested, and the AC50 was 10.3 µM (active).
`CC/C(=C(/CC)c1ccc(O)cc1)c1ccc(O)cc1` was tested, and the AC50 was 28.1 µM (active).
For `Cc1cn([C@H]2C[C@H](N=[N+]=[N-])[C@@H](CO)O2)c(=O)[nH]c1=O`, the outcome was “inactive”.
In the case of `CCCCCCCCCCCCO`, the AC50 is reported as 33.3 µM (active).
`O=C=NCCCCCCN=C=O` was tested, and the outcome was “inactive”.
For `CN1C(=O)CC[C@H]1c1cccnc1`, the outcome was “inactive”.
In the case of `O=C1O[C@H]([C@@H](O)CO)C(O)=C1O`, the outcome is reported as “inactive”.
`CCN(Cc1cccc(S(=O)(=O)O)c1)c1ccc(C(=C2C=CC(=[N+](CC)Cc3cccc(S(=O)(=O)O)c3)C=C2)c2ccccc2S(=O)(=O)[O-])cc1` was tested, and the outcome was “inactive”.
In the case of `CN1C(=O)N(c2ccccc2Br)Cc2cnc(Nc3ccc4c(c3)OCC(CO)O4)nc21` (stereo unspecified), the AC50 is reported as 22.2 µM (active).
`CCN(Cc1cccnc1)C(=O)c1cccc(Cl)c1[C@]1(C)C(=O)N(Cc2ccc(OC)cc2OC)c2ccc(Cl)cc21` was tested, and the outcome was “inactive”.
`CCCC(=O)OCCC(C)C` was tested, and the outcome was “inactive”.

These compounds were tested on Vascular cell adhesion molecule 1 (VCAM1), VCAM1 (gene 7412) (assay: BSK_hDFCGF_VCAM1: BioMAP Diversity Plus: hDFCGF Assay for Vascular cell adhesion molecule 1 (VCAM1) Biomarker Activity (AID 2283065;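 on AC50: VCAM-1 protein level quantified by ELISA after 24 h chemical exposure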)). Conditions: primary human foreskin fibroblasts; actives raise or lower the signal.
In short: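 Human foreskin fibroblast primary cells, chemical exposure 24 h; VCAM-1 by ELISA; bidirectional fit, DMSO = negative control/baseline.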
With `CCO[Si](CCCNC(N)=O)(OCC)OCC` the outcome was “inactive”.
For `CCCCCCCCOc1ccc(C(=O)c2ccccc2)c(O)c1`, the outcome was “inactive”.
`COc1cc(C(=O)NC2CCN(C)CC2)ccc1Nc1ncc2c(n1)N(C1CCCC1)CC(F)(F)C(=O)N2C` was tested, and the AC50 was 2.79 µM (active).
`c1ccc2ccccc2c1` was tested, and the outcome was “inactive”.
For `O=CCCCC=O`, the AC50 was 20.7 µM (active).
In the case of `Cc1ncc(CO)c(CO)c1O`, the outcome is reported as “inactive”.
For `CCCCCCCC[Si](OCC)(OCC)OCC`, the outcome was “inactive”.
`CC(O)CC(C)(C)O` (stereo unspecified) was tested, and the outcome was “inactive”.
With `Clc1ccccc1C(c1ccccc1)(c1ccccc1)n1ccnc1` the AC50 was 8.14 µM (active).
With `COc1cccc([C@H](O)C2CCN(CCc3ccc(F)cc3)CC2)c1OC` the outcome was “inactive”.
With `CCCCCCCCCCCC[N+](C)(C)C` the AC50 was 15.4 µM (active).
With `Clc1cc(Cl)c2c(c1)N=C1CCCCCN1C2` the outcome was “inactive”.
In the case of `CO[C@H]1/C=C/O[C@@]2(C)Oc3c(C)c(O)c4c(O)c(c(/C=N/N5CCN(C)CC5)c(O)c4c3C2=O)NC(=O)/C(C)=C\C=C\[C@H](C)[C@H](O)[C@@H](C)[C@@H](O)[C@@H](C)[C@H](OC(C)=O)[C@@H]1C`, the outcome is reported as “inactive”.
For `Oc1ccc2ccccc2c1`, the outcome was “inactive”.
With `CN(C)C(=O)C1(N2CCCCC2)CCN(CC[C@@]2(c3ccc(Cl)c(Cl)c3)CN(C(=O)c3ccccc3)CCO2)CC1` the AC50 was 14.9 µM (active).
For `CCN(CC)C(=O)c1cc(S(=O)(=O)Cc2ccccc2)c(N2CCC(c3ccccc3)CC2)cc1N(CC)CCN(C)C`, the outcome was “inactive”.
With `OC12N=C(c3ccccc3)SC1Cc1cc(Cl)ccc12` (stereo unspecified) the outcome was “inactive”.
`Cc1c2ccccc2c(C)c2c1ccc1ccccc12` was tested, and the AC50 was 3.97 µM (active).
For `Cc1cc(F)ccc1-c1cc(N2CC[C@@H](O)[C@H]2CO)ncc1N(C)C(=O)C(C)(C)c1cc(C(F)(F)F)cc(C(F)(F)F)c1`, the AC50 was 12.6 µM (active).
For `Cc1cc2c(cc1C(F)(F)F)N(C(=O)Nc1ccc(Oc3cccnc3C)nc1)CC2`, the outcome was “inactive”.
With `CCCCCCCCOC(=O)c1cc(O)c(O)c(O)c1` the AC50 was 7.8 µM (active).
With `O=c1c(-c2ccc(O)cc2)coc2cc(O)cc(O)c12` the outcome was “inactive”.
In the case of `O=C1CCC(C2CCCCC2)CC1`, the AC50 is reported as 31.6 µM (active).
`Oc1ccccc1` was tested, and the outcome was “inactive”.
In the case of `CC1(C)NC(=O)N(c2ccc([N+](=O)[O-])c(C(F)(F)F)c2)C1=O`, the outcome is reported as “inactive”.
In the case of `CN(C)c1ccc(C(=C2C=CC(=[N+](C)C)C=C2)c2ccc(N(C)C)cc2)cc1`, the AC50 is reported as 3.25 µM (active).
